Hits are enriched below; roughly 19% of the tested compounds scored in any of these assays.
HT1080NT lethal: kills 2HG-producing HT-1080-NT fibrosarcoma cells. HT-1080-NT fibrosarcoma viability, CellTiter-Glo ATP luminescence, 48 h. Potency, µM (series often up to 46.1 µM), inactives show at the highest dose activity, negative = less viability, usual class: cytotoxic. AID 686970. 1.6% of 360,000 active;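 also: NT is the 2HG producing partner of a matched IDH1 knockdown line; potency is read from the fitted curve at half-maximal effect; 0% = DMSO-treated cells and -100% = media-only wells without cells; nearly all actives have a fitted effect of over 55% in size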
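Viability by CellTiter-Glo luminescence after 48 h compound exposure at 37C of HT-1080-NT cells (750/well, RPMI, 5% FBS). % activity scaled between DMSO wells and medium-only wells, then curve-fitted and categorized by curve class.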
TDP1 cell CPT: DT40-hTDP1 cell growth loss with CPT; chicken DT40 Tdp1-/-;hTDP1 cells + 20 nM CPT, ATP luminescence, 48 h; Potency, µM (doses to about 46.2 µM), for the others: at the top dose activity change, negative = growth inhibition, actives largely listed as inhibitors; 12% of 420,000 active; also: potency is read from the fitted curve at half-maximal effect; nearly all actives have a fitted effect of over 55% in size
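Cell growth measured by CellTiter-Glo luminescence after a minimum 48 h, 37 C compound exposure with 20 nM CPT in Tdp1-knockout DT40 cells stably expressing hTDP1, seeded 400/well; qHTS titration format.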
HT1080 IDH1KD tx: HT-1080 IDH1 knockdown cell toxicity (counter line). 2% of 360,000 active. Potency, µM (series often up to 46.1 µM), for inactives: top-dose activity, negative = toxicity, hits mostly cytotoxic. AID 686971. HT-1080 IDH1 knockdown viability, ATP luminescence, 48 h;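 also: potency is read from the fitted curve at half-maximal effect; 0% = DMSO wells and -100% = cell-free medium wells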
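In this qHTS, HT-1080 cells depleted of IDH1 are exposed for 48 h at 37 °C to compound titrations. Toxicity is scored from CellTiter-Glo luminescence, with DMSO as full viability and medium alone as none.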
IL1B secr inh: blocks inflammasome-driven IL-1 beta release; THP-1 LPS/ATP IL-1B secretion, AlphaLISA, 16 h; active compounds read low; activity change, % at 57.5 µM; 4.7% of 360,000 active; AID 743279; in the data active = activity change below about -50%; inconclusive = mostly about -30% to -49%
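Secreted IL-1B measured by AlphaLISA bead assay after 16 h compound exposure of THP-1 cells; compounds (final up to 57.5 uM) added 1 h before LPS (250 ng/mL) and ATP (1.25 mM) stimulation; lower signal means less secretion.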
TDP1 cell noCPT: qHTS for Inhibitors of human tyrosyl-DNA phosphodiesterase 1 (TDP1): qHTS in cells in absence of CPT | DT40 Tdp1-/- hTDP1 cells, no CPT, ATP luminescence, 48 h | Potency, µM (titrated, usually from 46.2 µM), inactives show at the top dose activity change, negative = growth inhibition, most hits filed as inhibitors | 15% of 420,000 active | AID 686978, 2013; also: potency is read from the fitted curve at half-maximal effect; nearly all actives have a fitted effect of over 55% in size
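Luminescent ATP content (CellTiter-Glo) served as the growth readout. Knockout chicken DT40 cells expressing human TDP1 were exposed to compounds without camptothecin for a minimum 48 hr at 37 °C.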
The depositor's hits bear a star; ? = inconclusive; nt = no result shown; [ ] = another dose, or the depositor's remark. Unless noted, calls follow the shape of the dose curve; as a rule, active = well fitted curve in the direction sought with a large enough effect; inconclusive = small, poorly fitted or top-dose-only effect, or another doubt; inactive = no such curve, though single readings can be large; an effect the other way counts as inactive or inconclusive. Unless noted, % is scaled to controls: 0 for no effect and ±100 for the full control effect.

SMILES	HT1080NT lethal	TDP1 cell CPT	HT1080 IDH1KD tx	IL1B secr inh	TDP1 cell noCPT
CCC(=O)c1ccc(OCC(=O)Nc2ccccc2C(=O)N2CCCCC2)cc1	-5%	?	0%	-62*	16µM*
Cn1c(-c2ccc(S(=O)(=O)N3CCCC3)cc2)csc1=Nc1ccc(Cl)c(Cl)c1	nt	9.2µM*	nt	nt	4.1µM*
Cc1cc(C)c(Cn2c(C)c(CNCCCc3ccccc3)c(C(=O)O)c2C)c(C)c1	nt	?	nt	nt	23µM*
CC(=O)NC(Cc1c[nH]c2ccccc12)C(=O)Nc1ccc2c(c1)OCO2 (configuration not stated)	-10%	12%	-13%[9.24 µM]	8	3%
CC(C)CCNC(=O)c1ccc2c(c1)N(Cc1ccccc1F)C(=O)c1ccccc1S2=O (configuration not stated)	nt	?	nt	nt	21µM*
COc1ccc(N2CCN(c3ncnc4c3cnn4-c3ccc(C)cc3C)CC2)cc1	5%	?	15%	20	12µM*
COc1ccc(-c2nc(NC(=O)C3=NN(c4cccc(C)c4)C(=O)CC3)sc2C)cc1	6%	23µM*	2%	40	?
O=C(CSc1nccc(=O)[nH]1)c1ccccc1Br	-9%	-22%	0%	-21	-4%
COc1ccc(-c2nnc(N3CCCCC3)c3ccccc23)cc1	-1%	23µM*	-7%	-66*	18µM*
Cn1c(=O)oc2cc(S(=O)(=O)NC(Cc3ccccc3)C(=O)Nc3ccc(F)c(Cl)c3)ccc21 (configuration not stated)	nt	0%	nt	nt	-22%
O=C(CNC(=O)C(c1ccccc1)c1ccccc1)OCC(=O)c1cccc2ccccc12	nt	?	nt	nt	20µM*
CC1Sc2ccc(S(=O)(=O)CCC(=O)NCc3cccs3)cc2NC1=O (configuration not stated)	0%	-30%	-4%	38	0%
Nc1nc(CSc2nc3ccccc3[nH]2)nc(N2CCOCC2)n1	16%	0%	12%	18	7%
COc1ccc(OCC(O)Cn2c(Nc3cccc(C)c3)nc3c2c(=O)n(C)c(=O)n3C)cc1 (configuration not stated)	5%	?	7%	33	15µM*
Cc1nc(N2CCOCC2)c2c(C(=O)N3CCN(c4ccccc4)CC3)c(C)oc2n1	nt	-8%	nt	nt	0%
O=C1CCCN1CC(O)CS(=O)(=O)c1ccc(Cl)cc1 (configuration not stated)	-3%	-3%	3%	1	0%
CC(C)(C)c1csc(NC(=O)c2ccc3nccnc3c2)n1	0%	16µM*	2%	0	18µM*
CN(C)c1ccc2ccc3cccc4ccc1c2c34	nt	-24%	nt	nt	-19%
CN=c1nc(-c2ccccc2)n(-c2ccccc2)s1	22%	4.6µM*	5%	30	6.5µM*
C=CC[C@@]12C=C(OC)C(=O)C(OC)=C1O[C@H](c1ccc3c(c1)OCO3)[C@H]2C	15%	-23%	12%	-13	-17%
O=C1CCCN1CCC(=O)N1CCCC(CO)(Cc2ccccc2)C1 (configuration not stated)	19%	-26%	15%	5	36%
COc1ccc(-c2cnc(NCc3cc4c(cc3[N+](=O)[O-])OCO4)n2C)cc1	-2%	26µM*	-13%	-51*	13µM*
CC1CCN(CCCCOc2ccccc2[N+](=O)[O-])CC1	1%	-37%	0%	-62*	-13%
COc1ccc(-c2nc(S(=O)(=O)c3ccccc3)c(N3CCC(C)CC3)o2)cc1	nt	21µM*	nt	nt	12µM*
CNc1ccnc(-c2c(C)noc2C)n1	nt	6%	nt	nt	-5%
